Laboratory results reported in PubChem BioAssay (Tox21).
Unmarked numbers belong to inactive results. Inconclusive results are not listed. The source made the active and inactive calls. Calls come from the whole dose curve.

Each compound was assayed against Acetylcholinesterase (Homo sapiens) (UniProt P22303) (assay: Acetylcholinesterase (AChE) small molecule antagonists: colormetric cell-based qHTS assay (AID 1347395; note: nearly all actives have a fitted effect of over 30% in size)). Conditions: SH-SY5Y cells AChE activity, colorimetric (Ellman); series mostly up to 115 µM; activity, negative = inhibition: at the top concentration.
Chain of Acetylcholinesterase (Homo sapiens) (P22303 whole entry, looked up): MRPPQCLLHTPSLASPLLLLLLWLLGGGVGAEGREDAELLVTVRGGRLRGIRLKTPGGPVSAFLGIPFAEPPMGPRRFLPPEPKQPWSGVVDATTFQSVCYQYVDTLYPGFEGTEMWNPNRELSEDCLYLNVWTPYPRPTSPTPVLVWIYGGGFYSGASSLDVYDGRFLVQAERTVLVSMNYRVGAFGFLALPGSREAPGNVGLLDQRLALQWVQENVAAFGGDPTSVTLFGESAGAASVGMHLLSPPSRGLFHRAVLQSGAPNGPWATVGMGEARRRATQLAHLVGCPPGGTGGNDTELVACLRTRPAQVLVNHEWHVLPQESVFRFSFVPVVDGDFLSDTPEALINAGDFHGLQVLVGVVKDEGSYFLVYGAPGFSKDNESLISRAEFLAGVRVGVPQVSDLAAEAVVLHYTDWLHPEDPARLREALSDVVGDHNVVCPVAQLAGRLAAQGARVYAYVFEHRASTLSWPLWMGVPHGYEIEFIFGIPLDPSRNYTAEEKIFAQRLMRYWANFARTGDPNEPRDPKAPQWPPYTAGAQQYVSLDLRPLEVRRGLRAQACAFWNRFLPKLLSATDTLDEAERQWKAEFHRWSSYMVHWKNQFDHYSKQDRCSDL
Method in brief: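 AChE inhibition read colorimetrically via DTNB–thiocholine in SH-SY5Y cells. Compound 30 min, substrate 90 min, both 37 C.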
% is set by controls: 0 for no effect and ±100 for the full control effect; potency is the fitted concentration of half-maximal effect.

Compound | activity, negative = inhibition | Potency
CCCCC(=O)N(C)C | 4.7% | –
C=C(C)[C@@H]1CC=C(C)C(=O)C1 | 3.07% | –
Oc1c(I)cc(Cl)c2cccnc12 | – | inactive
CCOC(=O)CC(=O)OCC | – | inactive
Sc1nc(S)nc(S)n1 | 7.1% [at 52.9 µM] | –
CC(c1cc2ccccc2s1)N(O)C(N)=O (stereo not given) | – | inactive
Cc1cc(C)c(S(=O)(=O)O)cc1N=Nc1cc(S(=O)(=O)O)c2ccccc2c1O | 10.6% | –
O=C(O)[C@H](O)[C@@H](O)[C@H](O[C@@H]1O[C@H](CO)[C@H](O)[C@H](O)[C@H]1O)[C@H](O)CO | 0.0881% [at 52.9 µM] | –
CCCCCC1CCC(=O)O1 (stereo not given) | 1.95% | –
Nc1c(Cl)cc(Cl)cc1[N+](=O)[O-] | 4% | –
CCCCC(CC)CN1CN(CC(CC)CCCC)CC(C)(N)C1 (stereo not given) | 0.0881% [at 52.9 µM] | –
COc1cc(C(=S)N2CCOCC2)ccc1O | 0.757% [at 52.9 µM] | –
O=C1O[C@H](CO)[C@@H](O)[C@H](O)[C@H]1O | – | inactive
C=C[Si](C)(C)Cl | 1.82% [at 10.5 µM] | –
CCc1ccccc1O | – | inactive
C#C[C@]1(O)CC[C@H]2[C@@H]3CCC4=Cc5oncc5C[C@]4(C)[C@H]3CC[C@@]21C | – | inactive
COC(=O)c1cccc(C(=O)OC)c1 | – | inactive
CC1COC(=O)O1 (stereo not given) | – | inactive
CC(=O)C1=C(C)[C@@H]2C[C@@]3(C1)[C@H](C)CC[C@H]3C2(C)C | – | inactive
O=C(O)c1ccc(O)cc1 | 3.06% | –

Compound | activity, negative = inhibition | Potency
Fc1ccc(C(c2ccc(F)cc2)N2CCNCC2)cc1 | -1.51% [at 52.9 µM] | –
CCCCCCCCCCOS(=O)(=O)O | 3.62% | –
CC(C)c1ccc(C(C)C)cc1 | – | inactive
CCCCCCCCCCCc1ccccc1 | 2.13% | –
O=C(O)c1ccc(O)cc1O | -0.0873% | –
C1CCCC1 | -4.6% | –
CCCCCC1Nc2cc(C(F)(F)F)c(S(N)(=O)=O)cc2S(=O)(=O)N1 (stereo not given) | – | 15.5 µM (active)
NCCNCCN | – | inactive
CCN(CC)C(=O)c1cccc(C)c1 | – | inactive
O=Cc1ccc(C(=O)O)cc1 | 0.26% | –
C=CCNCC=C | – | inactive
Brc1ccccn1 | 0.465% | –
C=C[C@](C)(O)CC[C@@H]1[C@@]2(C)CCCC(C)(C)[C@@H]2CC[C@@]1(C)O | 0% | –
O=C(OCC1(COC(=O)c2cccnc2)CCCC(COC(=O)c2cccnc2)(COC(=O)c2cccnc2)C1O)c1cccnc1 | -3.49% [at 52.9 µM] | –
CCCCCCCCCCCCCOC(=O)CCSCCC(=O)OCCCCCCCCCCCCC | 3.05% [at 23.6 µM] | –
Nc1ccc(/C=C/c2ccc(N)cc2S(=O)(=O)O)c(S(=O)(=O)O)c1 | -0.352% [at 0.435 µM] | –
CCN(Cc1cccc(S(=O)(=O)O)c1)c1ccc(C(=C2C=CC(=[N+](CC)Cc3cccc(S(=O)(=O)O)c3)C=C2)c2ccccc2S(=O)(=O)[O-])cc1 | 3.03% [at 52.9 µM] | –
CC(=O)O[C@@H]1CC2C3CCc4cc(OC(=O)c5ccccc5)ccc4C3CCC2(C)[C@H]1OC(C)=O (stereo not given in full) | 1.13% [at 52.9 µM] | –
CC(c1cc(C(C)(C)C)cc(C(C)(C)C)c1O)c1cc(C(C)(C)C)cc(C(C)(C)C)c1O | -5.27% | –
C=C(C)C(=O)OCCC[Si](OC)(OC)OC | – | inactive

The compounds below were run against Acetylcholinesterase (Homo sapiens) (UniProt P22303) (assay: Acetylcholinesterase (AChE) small molecule antagonists: enzyme-based qHTS assay (AID 1347397; note: nearly all actives have a fitted effect of over 55% in size)). Conditions: Potency: AChE enzyme activity inhibition; outcome: AChE enzyme activity inhibition; series mostly up to 115 µM; activity change, negative = inhibition: at the top concentration.
Method in brief: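 In this quantitative HTS, compounds from the Tox21 10K collection were preincubated 30 min at ambient temperature with recombinant human AChE dispensed at 50 mU/mL. Hydrolysis of acetylthiocholine was then followed for 10 min by DTNB colour development.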

Compound | activity change, negative = inhibition | Potency
CCCCC(=O)N(C)C | -0.682% | –
C=C(C)[C@@H]1CC=C(C)C(=O)C1 | 0% | –
Oc1c(I)cc(Cl)c2cccnc12 | – | inactive
CCOC(=O)CC(=O)OCC | – | inactive
Sc1nc(S)nc(S)n1 | 4.62% [at 53 µM] | –
CC(c1cc2ccccc2s1)N(O)C(N)=O (stereo not given) | – | inactive
Cc1cc(C)c(S(=O)(=O)O)cc1N=Nc1cc(S(=O)(=O)O)c2ccccc2c1O | 7.76% | –
O=C(O)[C@H](O)[C@@H](O)[C@H](O[C@@H]1O[C@H](CO)[C@H](O)[C@H](O)[C@H]1O)[C@H](O)CO | 1.24% [at 53 µM] | –
CCCCCC1CCC(=O)O1 (stereo not given) | -0.267% | –
Nc1c(Cl)cc(Cl)cc1[N+](=O)[O-] | 4.05% | –
CCCCC(CC)CN1CN(CC(CC)CCCC)CC(C)(N)C1 (stereo not given) | 0.277% [at 53 µM] | –
COc1cc(C(=S)N2CCOCC2)ccc1O | 0.81% [at 53 µM] | –
O=C1O[C@H](CO)[C@@H](O)[C@H](O)[C@H]1O | – | inactive
C=C[Si](C)(C)Cl | 0.136% [at 10.5 µM] | –
CCc1ccccc1O | – | inactive
C#C[C@]1(O)CC[C@H]2[C@@H]3CCC4=Cc5oncc5C[C@]4(C)[C@H]3CC[C@@]21C | – | inactive
COC(=O)c1cccc(C(=O)OC)c1 | – | inactive
CC1COC(=O)O1 (stereo not given) | – | inactive
CC(=O)C1=C(C)[C@@H]2C[C@@]3(C1)[C@H](C)CC[C@H]3C2(C)C | – | inactive
O=C(O)c1ccc(O)cc1 | – | inactive

Compound | activity change, negative = inhibition | Potency
Fc1ccc(C(c2ccc(F)cc2)N2CCNCC2)cc1 | -0.548% [at 53 µM] | –
CCCCCCCCCCOS(=O)(=O)O | 1.42% | –
CC(C)c1ccc(C(C)C)cc1 | – | inactive
CCCCCCCCCCCc1ccccc1 | 0.273% | –
O=C(O)c1ccc(O)cc1O | -0.273% | –
C1CCCC1 | 0.146% | –
CCCCCC1Nc2cc(C(F)(F)F)c(S(N)(=O)=O)cc2S(=O)(=O)N1 (stereo not given) | – | 21.9 µM (active)
NCCNCCN | – | inactive
CCN(CC)C(=O)c1cccc(C)c1 | – | inactive
O=Cc1ccc(C(=O)O)cc1 | -0.292% | –
C=CCNCC=C | – | inactive
Brc1ccccn1 | 0.273% | –
C=C[C@](C)(O)CC[C@@H]1[C@@]2(C)CCCC(C)(C)[C@@H]2CC[C@@]1(C)O | 0.0687% | –
O=C(OCC1(COC(=O)c2cccnc2)CCCC(COC(=O)c2cccnc2)(COC(=O)c2cccnc2)C1O)c1cccnc1 | 0.139% [at 53 µM] | –
CCCCCCCCCCCCCOC(=O)CCSCCC(=O)OCCCCCCCCCCCCC | 1.34% [at 23.6 µM] | –
Nc1ccc(/C=C/c2ccc(N)cc2S(=O)(=O)O)c(S(=O)(=O)O)c1 | -0.809% [at 0.435 µM] | –
CCN(Cc1cccc(S(=O)(=O)O)c1)c1ccc(C(=C2C=CC(=[N+](CC)Cc3cccc(S(=O)(=O)O)c3)C=C2)c2ccccc2S(=O)(=O)[O-])cc1 | 14.1% [at 53 µM] | –
CC(=O)O[C@@H]1CC2C3CCc4cc(OC(=O)c5ccccc5)ccc4C3CCC2(C)[C@H]1OC(C)=O (stereo not given in full) | 0.234% [at 53 µM] | –
CC(c1cc(C(C)(C)C)cc(C(C)(C)C)c1O)c1cc(C(C)(C)C)cc(C(C)(C)C)c1O | -0.409% | –
C=C(C)C(=O)OCCC[Si](OC)(OC)OC | – | inactive
